Assay results from PubChem BioAssay (EPA / NIEHS).
Inconclusive results are not listed. The source made the active and inactive calls. The calls were made as follows, unless noted: active = hit-call score of the fitted dose curve at least 0.9, where 1 is the maximum; inactive = score below 0.9.

Assays:
[1] = biological target: Retinoic acid receptor RXR-alpha (Homo sapiens) (UniProt P19793); experiment: OT_NURR1_NURR1RXRa_0480: Odyssey Thera (OT) 8-hour HEK293T Protein Complementation Assay for Nurr1/retinoid X receptor (RXR) (AID 2283385; active = hit-call score of the fitted dose curve at least 0.9, where 1 is the maximum)
Chain of Retinoic acid receptor RXR-alpha (Homo sapiens) (P19793 whole entry, looked up, the tested form may be a part): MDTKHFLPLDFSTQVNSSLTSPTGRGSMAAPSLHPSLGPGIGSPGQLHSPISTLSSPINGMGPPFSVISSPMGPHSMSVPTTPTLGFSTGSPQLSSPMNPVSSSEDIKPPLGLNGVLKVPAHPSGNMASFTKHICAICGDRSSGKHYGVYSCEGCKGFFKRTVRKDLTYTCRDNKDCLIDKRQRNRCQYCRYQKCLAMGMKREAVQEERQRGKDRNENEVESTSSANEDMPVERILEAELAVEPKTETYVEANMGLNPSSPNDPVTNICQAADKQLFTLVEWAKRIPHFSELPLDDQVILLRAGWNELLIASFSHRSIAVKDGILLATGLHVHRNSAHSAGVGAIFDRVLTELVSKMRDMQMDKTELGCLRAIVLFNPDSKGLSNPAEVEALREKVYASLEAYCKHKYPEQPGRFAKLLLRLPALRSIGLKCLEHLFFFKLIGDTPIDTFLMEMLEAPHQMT
Method in brief: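 Compounds are applied to HEK293T cells carrying Nurr1 and RXRα linked to reporter fragments. After 8 h, fluorescence intensity reports heterodimer formation, with DMSO as baseline.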

[2] = read-out: Tumor necrosis factor receptor superfamily member 6 (Homo sapiens) (UniProt P25445); experiment: LTEA_HepaRG_FAS: Life Technologies and Expression Analysis (LTEA) Assay for Fas cell surface death receptor (FAS) using HepaRG (AID 2283447); settings: mRNA level, 48 h; actives raise or lower the signal
Method in brief: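 FAS transcript level was measured by TaqMan qRT-PCR against three housekeeping genes after 48 h chemical exposure. Cells were HepaRG, 0.5% DMSO vehicle, with a top concentration of 100 uM and half-log dilutions over eight points, in duplicate.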

[3] = read-out: Fatty acid synthase (Homo sapiens) (UniProt P49327); experiment: LTEA_HepaRG_FASN: Life Technologies and Expression Analysis (LTEA) Assay for Fatty Acid Synthase (FASN) using HepaRG (AID 2283448); settings: mRNA level, 48 h; actives raise or lower the signal;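 as to AC50: differentiated human HepaRG liver cells in serum-free induction medium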
Method in brief: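 Transcript-level assay: HepaRG liver cells are treated for 48 h across an eight-point range topping at 100 uM, and FASN mRNA, normalized to three housekeeping genes, is compared with DMSO controls in both directions.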

[4] = read-out: Cyclin D2 (CCND2), CCND2 (gene 894); experiment: LTEA_HepaRG_CCND2: Life Technologies and Expression Analysis (LTEA) Assay for Cyclin D2 (CCND2) using HepaRG (AID 2283449); settings: mRNA level, 48 h; actives raise or lower the signal
Method in brief: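 Read-out is CCND2 mRNA level measured by qRT-PCR in human HepaRG liver cells and normalised to three housekeeping genes. Chemicals were applied for 48 h at up to 100 uM, with gain or loss fitted relative to 0.5% DMSO.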

[5] = read-out: Cyclin D1 (CCND1), CCND1 (gene 595); experiment: LTEA_HepaRG_CCND1: Life Technologies and Expression Analysis (LTEA) Assay for Cyclin D1 (CCND1) using HepaRG (AID 2283451); settings: mRNA level, 48 h; actives raise or lower the signal;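 as to AC50: differentiated human HepaRG liver cells in serum-free induction medium; TaqMan qRT-PCR transcript level normalised to ACTB GAPDH and POLR2A housekeeping genes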
Method in brief: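 Differentiated HepaRG cells exposed 48 h in serum-free induction medium to eight half-log concentrations from 100 uM top, 0.5% DMSO, duplicates. CCND1 mRNA measured by Fluidigm TaqMan qRT-PCR, normalised to ACTB, GAPDH, POLR2A; bidirectional fit.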

[6] = biological target: Peroxisome proliferator-activated receptor gamma (Homo sapiens) (UniProt P37231); experiment: OT_PPARg_PPARgSRC1_0480: Odyssey Thera (OT) 8-hour Protein-Complementation Assay for Peroxisome Proliferator-activated Receptor Gamma / SRC-1 Co-activator (AID 2283387; active = hit-call score of the fitted dose curve at least 0.9, where 1 is the maximum)
Chain of Peroxisome proliferator-activated receptor gamma (Homo sapiens) (P37231 whole entry, looked up, the tested form may be a part): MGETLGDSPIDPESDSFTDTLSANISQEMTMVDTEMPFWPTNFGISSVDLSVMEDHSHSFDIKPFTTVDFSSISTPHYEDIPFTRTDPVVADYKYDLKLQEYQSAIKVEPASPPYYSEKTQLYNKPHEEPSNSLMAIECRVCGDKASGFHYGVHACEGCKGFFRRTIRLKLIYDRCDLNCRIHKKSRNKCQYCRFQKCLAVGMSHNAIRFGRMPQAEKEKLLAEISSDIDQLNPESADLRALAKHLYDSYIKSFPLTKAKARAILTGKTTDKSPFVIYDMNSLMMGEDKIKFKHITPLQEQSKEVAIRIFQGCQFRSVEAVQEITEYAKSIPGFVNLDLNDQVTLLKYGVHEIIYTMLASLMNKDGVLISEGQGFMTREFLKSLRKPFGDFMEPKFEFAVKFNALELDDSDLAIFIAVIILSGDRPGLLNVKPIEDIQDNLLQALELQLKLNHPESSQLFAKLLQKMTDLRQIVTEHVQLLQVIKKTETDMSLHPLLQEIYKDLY
Method in brief: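 HEK293T transiently transfected with PPARg and SRC-1 fused to Venus YFP fragments, compounds 8 h at 37C. Fixed, Draq5-stained cells imaged; nuclear/cytoplasmic 488 nm fluorescence ratio over at least 350 cells per image; gain fitted versus DMSO.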

[7] = biological target: Peroxisome proliferator-activated receptor gamma (Homo sapiens) (UniProt P37231); experiment: OT_PPARg_PPARgSRC1_1440: Odyssey Thera (OT) 24-hour Protein-Complementation Assay for Peroxisome Proliferator-activated Receptor Gamma/ SRC-1 Co-activator (AID 2283388; active = hit-call score of the fitted dose curve at least 0.9, where 1 is the maximum)
Method in brief: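 HEK293T transiently transfected with PPARg/SRC-1 split-Venus YFP fusions 48 h before dosing, then treated 24 h at 37C. Fixed cells imaged; nuclear/cytoplasmic 488 nm fluorescence ratio, gain of signal versus DMSO.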

[8] = read-out: Cyclin Dependent Kinase Inhibitor 1A (CDKN1A), CDKN1A (gene 1026); experiment: LTEA_HepaRG_CDKN1A: Life Technologies and Expression Analysis (LTEA) Assay for Cyclin Dependent Kinase Inhibitor 1A (CDKN1A) using HepaRG (AID 2283450); settings: mRNA level, 48 h; actives raise or lower the signal
Method in brief: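 Differentiated HepaRG cells in serum-free induction medium, exposed 48 h in duplicate to eight half-log concentrations up to 100 uM in 0.5% DMSO. mRNA measured by TaqMan qRT-PCR, normalized to ACTB, GAPDH, POLR2A; bidirectional fit versus DMSO.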

[9] = biological target: Retinoic acid receptor RXR-alpha (Homo sapiens) (UniProt P19793); experiment: OT_NURR1_NURR1RXRa_1440: Odyssey Thera (OT) 24-hour HEK293T Protein Complementation Assay for Nurr1/retinoid X receptor (RXR) (AID 2283386; active = hit-call score of the fitted dose curve at least 0.9, where 1 is the maximum)
Method in brief: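 Measured as fluorescence from a reconstituted split reporter, this 24 h HEK293T complementation assay scores compound-induced gain of Nurr1/RXRα association relative to DMSO.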

[10] = CEETOX_H295R_11DCORT: CeeTox H295R High-throughput Steroidogenesis Assay for 11-Deoxycortisol (11DCORT) (AID 2283432); settings: actives raise or lower the signal;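 as to AC50: 11-deoxycortisol secreted into the medium measured by LC-MS/MS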
Method in brief: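 H295R cells prestimulated 48 h with 10 uM forskolin, then exposed 48 h to chemical in 0.1% DMSO. 11-Deoxycortisol in medium quantified by HPLC-MS/MS after MTBE extraction; bidirectional fit versus DMSO. MTT viability read in same wells.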

[11] = CEETOX_H295R_OHPREG: CeeTox H295R High-throughput Steroidogenesis Assay for OH-Pregnenolone (OHPREG) (AID 2283434); settings: actives raise or lower the signal
Method in brief: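 Hormone levels in spent medium were measured by tandem mass spectrometry following liquid-liquid extraction. Cells (H295R) had been forskolin-stimulated (10 uM, 48 h) before a 48 h chemical exposure at 0.1% DMSO, with activity fitted in both directions against DMSO.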

[12] = CEETOX_H295R_OHPROG: CeeTox H295R High-throughput Steroidogenesis Assay for OH-Progesterone (OHPROG) (AID 2283435); settings: actives raise or lower the signal
Method in brief: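 Secreted 17alpha-hydroxyprogesterone is read by tandem MS from media of forskolin-primed H295R cells dosed with chemical for 48 h. Activity is fitted in both directions against DMSO baseline; cytotoxic concentrations are re-tested diluted.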

[13] = CEETOX_H295R_CORTIC: CeeTox H295R High-throughput Steroidogenesis Assay for Corticosterone (CORTIC) (AID 2283437); settings: actives raise or lower the signal;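 also: corticosterone secreted into medium quantified by mass spectrometry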
Method in brief: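 Corticosterone secreted into medium is measured by reverse-phase HPLC with tandem MS following liquid-liquid extraction. Cells are forskolin-stimulated (10 uM, 48 h) before 48 h test exposure; activity fitted in both directions against DMSO.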

[14] = CEETOX_H295R_CORTISOL: CeeTox H295R High-throughput Steroidogenesis Assay for Cortisol (AID 2283438); settings: actives raise or lower the signal;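 also: cortisol secreted into medium quantified by LC-MS/MS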
Method in brief: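 Human adrenocortical H295R cells (passage ≤10) received test chemicals for 48 h after forskolin priming. Secreted cortisol was measured by LC-MS/MS.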

[15] = CEETOX_H295R_DOC: CeeTox H295R High-throughput Steroidogenesis Assay for DOC (AID 2283439); settings: actives raise or lower the signal
Method in brief: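 Secreted DOC was quantified from H295R media by HPLC-MS/MS after 48 h chemical exposure following 48 h forskolin (10 uM) prestimulation. Values were fitted in both directions relative to DMSO, the negative control and baseline.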

[16] = CEETOX_H295R_ESTRADIOL: CeeTox H295R High-throughput Steroidogenesis Assay for Estradiol (AID 2283440); settings: actives raise or lower the signal;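 also: estradiol secreted into medium quantified by LC-MS/MS after dansyl derivatisation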
Method in brief: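 H295R cells pre-stimulated 48 h with 10 uM forskolin, then exposed 48 h to chemical in 0.1% DMSO. Medium estradiol quantified by MTBE extraction, dansyl derivatisation and HPLC-MS/MS; bidirectional fit versus DMSO; MTT viability required >/=70%.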

[17] = CEETOX_H295R_ESTRONE: CeeTox H295R High-throughput Steroidogenesis Assay for Estrone (AID 2283441); settings: actives raise or lower the signal;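 also: human adrenal H295R cells prestimulated with forskolin for two days; estrone secreted into medium measured by LC-MS/MS after dansyl derivatization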
Method in brief: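 H295R cells; 48 h forskolin (10 uM) prestimulation; 48 h compound exposure, 0.1% DMSO final. Medium estrone: MTBE extraction, dansyl derivatization, HPLC-MS/MS. Bidirectional fit vs DMSO.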

[18] = CEETOX_H295R_PROG: CeeTox H295R High-throughput Steroidogenesis Assay for Progesterone (PROG) (AID 2283442); settings: actives raise or lower the signal;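 as to AC50: human H295R adrenal cells primed with 10 µM forskolin before dosing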
Method in brief: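 H295R adrenal cells prestimulated 48 h with 10 uM forskolin, then exposed 48 h to test chemical in 0.1% DMSO. Progesterone in medium quantified by HPLC-MS/MS after MTBE extraction; viability checked by MTT in same wells.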

Measured: AC50

Chain of Fatty acid synthase (Homo sapiens) (P49327 whole entry, looked up): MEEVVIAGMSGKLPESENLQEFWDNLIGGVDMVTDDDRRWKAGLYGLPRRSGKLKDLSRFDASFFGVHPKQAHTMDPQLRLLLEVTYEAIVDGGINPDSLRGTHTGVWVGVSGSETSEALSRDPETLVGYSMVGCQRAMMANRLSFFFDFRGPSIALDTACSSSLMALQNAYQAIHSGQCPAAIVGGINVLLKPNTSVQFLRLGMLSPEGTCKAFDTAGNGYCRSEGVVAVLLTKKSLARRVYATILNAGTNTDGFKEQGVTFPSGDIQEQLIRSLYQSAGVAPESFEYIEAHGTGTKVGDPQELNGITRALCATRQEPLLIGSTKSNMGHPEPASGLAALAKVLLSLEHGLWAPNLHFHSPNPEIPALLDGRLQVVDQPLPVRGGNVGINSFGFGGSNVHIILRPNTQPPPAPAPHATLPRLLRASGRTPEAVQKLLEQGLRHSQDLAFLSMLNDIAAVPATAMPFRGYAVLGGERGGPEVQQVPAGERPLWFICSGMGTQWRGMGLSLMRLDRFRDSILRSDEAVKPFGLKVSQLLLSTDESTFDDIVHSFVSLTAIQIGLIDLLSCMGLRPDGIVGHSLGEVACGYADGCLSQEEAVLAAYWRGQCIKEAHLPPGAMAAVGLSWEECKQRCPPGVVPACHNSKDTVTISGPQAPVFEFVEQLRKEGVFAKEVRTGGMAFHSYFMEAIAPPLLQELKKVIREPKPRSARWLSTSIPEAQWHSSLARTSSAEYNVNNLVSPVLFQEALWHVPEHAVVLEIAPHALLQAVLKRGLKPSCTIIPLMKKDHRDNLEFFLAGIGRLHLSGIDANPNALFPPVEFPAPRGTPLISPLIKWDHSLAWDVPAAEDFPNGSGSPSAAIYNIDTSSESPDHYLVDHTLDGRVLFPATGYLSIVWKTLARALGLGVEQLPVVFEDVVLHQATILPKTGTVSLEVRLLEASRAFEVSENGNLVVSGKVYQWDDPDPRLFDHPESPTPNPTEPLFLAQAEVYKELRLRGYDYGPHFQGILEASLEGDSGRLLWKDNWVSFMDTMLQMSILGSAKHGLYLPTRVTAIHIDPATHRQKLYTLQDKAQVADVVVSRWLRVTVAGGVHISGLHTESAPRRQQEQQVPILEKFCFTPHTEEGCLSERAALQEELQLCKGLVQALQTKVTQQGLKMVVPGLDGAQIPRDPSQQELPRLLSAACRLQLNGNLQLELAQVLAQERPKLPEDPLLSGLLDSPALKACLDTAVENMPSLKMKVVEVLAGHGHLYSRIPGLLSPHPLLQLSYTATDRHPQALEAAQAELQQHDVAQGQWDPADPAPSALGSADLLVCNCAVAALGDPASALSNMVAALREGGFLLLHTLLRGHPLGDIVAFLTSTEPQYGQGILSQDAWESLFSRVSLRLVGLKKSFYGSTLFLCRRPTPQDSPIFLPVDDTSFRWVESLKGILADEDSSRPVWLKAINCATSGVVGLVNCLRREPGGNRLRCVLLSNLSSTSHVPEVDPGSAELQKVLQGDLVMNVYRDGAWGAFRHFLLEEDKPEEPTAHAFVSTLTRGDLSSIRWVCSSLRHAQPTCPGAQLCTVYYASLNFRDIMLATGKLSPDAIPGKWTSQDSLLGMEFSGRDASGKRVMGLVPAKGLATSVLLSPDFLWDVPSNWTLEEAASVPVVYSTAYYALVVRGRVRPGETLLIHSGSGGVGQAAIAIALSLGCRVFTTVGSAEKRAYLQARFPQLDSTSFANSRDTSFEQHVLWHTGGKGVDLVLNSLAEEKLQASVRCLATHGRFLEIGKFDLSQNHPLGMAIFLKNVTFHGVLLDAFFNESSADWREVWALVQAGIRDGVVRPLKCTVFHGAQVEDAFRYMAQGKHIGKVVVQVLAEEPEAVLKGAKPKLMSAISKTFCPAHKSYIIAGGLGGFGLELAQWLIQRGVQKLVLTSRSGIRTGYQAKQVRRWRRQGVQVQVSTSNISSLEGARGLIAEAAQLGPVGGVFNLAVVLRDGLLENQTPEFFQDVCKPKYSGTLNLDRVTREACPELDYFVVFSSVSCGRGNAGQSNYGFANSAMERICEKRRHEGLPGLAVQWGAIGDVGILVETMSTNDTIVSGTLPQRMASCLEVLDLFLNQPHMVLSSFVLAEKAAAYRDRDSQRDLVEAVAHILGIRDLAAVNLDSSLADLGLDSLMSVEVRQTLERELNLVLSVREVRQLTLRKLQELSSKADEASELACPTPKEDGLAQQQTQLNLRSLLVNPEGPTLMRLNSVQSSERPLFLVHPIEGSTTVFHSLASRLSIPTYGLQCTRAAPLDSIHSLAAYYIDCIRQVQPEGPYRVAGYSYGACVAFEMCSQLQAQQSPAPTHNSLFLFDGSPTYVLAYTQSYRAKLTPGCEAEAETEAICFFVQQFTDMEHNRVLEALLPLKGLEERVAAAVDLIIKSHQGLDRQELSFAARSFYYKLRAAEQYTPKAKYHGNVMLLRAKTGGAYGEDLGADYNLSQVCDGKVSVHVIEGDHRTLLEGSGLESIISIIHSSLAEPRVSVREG

O=C(OCCCCCCOC(=O)c1ccccc1)c1ccccc1
inactive: [1] | [2] | [3] | [4] | [5]

CCOC(=O)O[C@H](C)OC(=O)c1ccc2c(c1)cc(C(=O)NC1CCN(C(C)C)CC1)n2Cc1cc(-c2ccc(Cl)s2)on1
inactive: [6] | [7] | [2] | [3] | [4] | [5]

c1ccc(C[n+]2cccc3ccccc32)cc1
active: [3] 50 µM
inactive: [6] | [7] | [2] | [4] | [5]

O=c1[nH]sc2ccccc12
inactive: [6] | [7] | [2] | [8] | [5]

CN1C(=O)N(c2ccccc2Br)Cc2cnc(Nc3ccc4c(c3)OCC(CO)O4)nc21 (configuration not stated)
active: [1] 0.714 µM | [10] 0.723 µM | [15] 0.679 µM | [17] 0.326 µM | [18] 0.661 µM | [2] 90.4 µM | [3] 78.3 µM
not listed: [5] | [6]
inactive: all other assays above

O=C1O[C@H]([C@@H](O)CO)C(O)=C1O
inactive: [9] | [6] | [7] | [2] | [3] | [4] | [8] | [5]

Cc1cccc2ccccc12
inactive: [1] | [9] | [6] | [7] | [2] | [4] | [5]

Cc1cc(F)ccc1-c1cc(N2CC[C@@H](O)[C@H]2CO)ncc1N(C)C(=O)C(C)(C)c1cc(C(F)(F)F)cc(C(F)(F)F)c1
active: [9] 9.74 µM | [2] 71.7 µM
inactive: [6] | [7] | [3] | [4]

Cc1occc1C(=O)Nc1ccc(C(=O)N2CCC(F)(F)/C(=C\C(=O)N3CCC(N4CCCCC4)CC3)c3ccccc32)cc1
active: [1] 28.6 µM | [9] 28.3 µM | [5] 39.9 µM
inactive: [6] | [7] | [2] | [4]

CCCCCCCCCCCC[N+](C)(C)C
active: [2] 82.5 µM | [3] 80.9 µM | [8] 82 µM | [5] 82.7 µM
not listed: [1] | [9] | [16] | [17]
inactive: all other assays above

CCCCCCCCCC(=O)O
inactive: [1] | [9] | [7] | [2] | [3] | [4] | [8]
